Laboratory results from PubChem BioAssay AID652065 (The Scripps Research Institute Molecular Screening Center, 2013).
The campaign covered roughly 4,300 compounds. About 3,000 (70%) were called active. So high a share suggests a set chosen from earlier hits. Only a sample is shown. A number with no mark means an inactive call.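 Rule for the calls: active = inhibition above a per-plate cutoff, the mean inhibition of sample wells plus 3 SD (cut at about 35% in these data); inactive = the rest.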

Experiment: small molecules binding CAG repeat RNA – biochemical, fluorescence, confirmation (AID 652065);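 note: loss of TO-PRO-1 fluorescence as compound displaces dye from 1x1 AA loop RNA; 0% = DMSO only wells and 100% = 100 µM mitoxantrone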
Details: r(CAG) RNA repeat, TO-PRO-1 dye displacement fluorescence; at 3 µM; hits give high values

| SMILES | inhibition |
| --- | --- |
| Cc1ccc(S(=O)(=O)N2[C@@H](c3cccc4ccccc34)C(C(=O)O)=C[C@H]2C(C)(C)C)cc1 | 50.3% (active) |
| CCc1nnc(NS(=O)(=O)c2ccc(NC(=S)NC(=O)c3cccs3)cc2)s1 | 46.7% (active) |
| Cc1cccc(C)c1NC(=O)C(c1ccc(C(F)(F)F)cc1)n1c(=O)c(-c2ccco2)nc2ccccc21 (stereo not drawn) | 26.2% |
| COc1ccc(Cl)cc1-n1c(=S)sc2c(=O)n(-c3ccc(F)cc3)c(SCC(=O)O)nc21 | 28.9% |
| CCc1nnc(NS(=O)(=O)c2ccc(N=Cc3c(C)[nH]n(-c4ccc(C)cc4)c3=O)cc2)s1 | 69.2% (active) |
| COc1cc(NC(=O)c2ccccc2NS(=O)(=O)c2ccc(Cl)s2)cc(OC)c1 | 82% (active) |
| CCc1nnc(NS(=O)(=O)c2ccc(NC(=O)c3cccc(OC(F)(F)C(F)F)c3)cc2)s1 | 56.7% (active) |
| Cc1ccc(SC(CC(=O)c2ccc(C(C)(C)C)cc2)C(=O)O)cc1 (stereo not drawn) | 44.7% (active) |
| Clc1ccccc1CSc1nnc(-c2ccco2)c(-c2ccco2)n1 | 59.9% (active) |
| CCn1c(SCC(=O)Nc2ccc(S(=O)(=O)Nc3onc(C)c3C)cc2)nnc1-c1ccccc1 | 22% |
| CC(=O)Nc1ccc(S(=O)(=O)Nc2nc(-c3ccc(C(C)(C)C)cc3)cs2)cc1 | 67.6% (active) |
| O=C(O)c1ccc(NN=CC2=C(N3CCOCC3)/C(=C/c3ccccc3)CC2)cc1 | 70.3% (active) |
| O=C(Cc1ccccc1)Nc1ccc(C(=O)Nc2ccccc2C(=O)O)cc1 | 50.5% (active) |
| NS(=O)(=O)c1ccc(N=Nc2c(O)[nH]c3ccc(Br)cc23)cc1 | 18.8% |
| COc1ccc(-c2nc3ccc(Br)cn3c2Cc2ccc(C)cc2)cc1OC | 9.11% |
| O=C(COc1ccc([N+](=O)[O-])cc1)Nc1cccc(C(=O)Nc2ccccc2C(=O)O)c1 | 62.4% (active) |
| COc1ccc(C(CNC(=O)c2cccc(S(=O)(=O)Nc3ccccc3Cl)c2)N2CCOCC2)cc1 (stereo not drawn) | 63.9% (active) |
| CC1(C(=O)NS(=O)(=O)Cc2cccc(Cl)c2)CCN1C(=O)Cc1ccc(Cl)cc1Cl (stereo not drawn) | 78.9% (active) |
| COc1cc2ccccc2cc1C(=O)Nc1ccc(S(=O)(=O)Nc2cc(C)on2)cc1 | 58.8% (active) |
| O=C1Oc2ccccc2C(=O)/C1=C/c1ccccc1O | 39% (active) |
| COC(=O)c1ccc(COc2ccc(/C=C/C(=O)c3ccc(OC)c(CSCC(=O)O)c3)cc2OC)cc1 | 66.9% (active) |

| SMILES | inhibition |
| --- | --- |
| CC(Oc1ccc2ccccc2c1)C(=O)NNC(=S)NC(=O)c1ccco1 (stereo not drawn) | 42.4% (active) |
| Cc1ccc(NC(=O)CSc2sc3c(O)cc(=O)[nH]c3c2C#N)cc1C | 27.9% |
| COc1ccc(C(N)c2csc(NC(=O)Nc3cccc(C(F)(F)F)c3)n2)cc1 (stereo not drawn) | 25.6% |
| O=C(O)c1ccc(N/N=C/c2cn(-c3ccccc3)nc2-c2cccs2)cc1 | 61.1% (active) |
| COc1ccc(S(=O)(=O)NC(=O)C2(C)CCN2C(=O)c2ccccc2CCc2ccccc2)cc1 (stereo not drawn) | 34% |
| COC(=O)c1sc(-c2ccc(C(C)(C)C)cc2)cc1NC(=O)/C=C/C(=O)O | 80% (active) |
| O=C(Nc1nncs1)c1ccccc1NS(=O)(=O)c1cccs1 | 30.2% |
| Cc1cc(C)cc(OCC(=O)Nc2cc(NC(=O)COc3cc(C)cc(C)c3)cc(C(=O)O)c2)c1 | 78.6% (active) |
| CCOc1ccc(-n2c(O)c(/C=N/Nc3nnc(C)c(=O)[nH]3)c3ccccc3c2=O)cc1 | 52.6% (active) |
| Cc1ccc(-n2ncc3c(Nc4cccc(C(=O)O)c4)ncnc32)cc1 | 23.1% |
| COc1ccc(C(=O)Nc2cccc(/C=C(/CCC(=O)O)c3nc4ccccc4s3)c2)cc1 | 72.8% (active) |
| NC(c1ccccc1)c1csc(NC(=O)Nc2cccc(C(F)(F)F)c2)n1 (stereo not drawn) | 59.1% (active) |
| O=C(c1cccnc1)N(c1cc2sc(=O)oc2c2ccccc12)S(=O)(=O)c1ccccc1 | 57.6% (active) |
| CCC(C)Cn1c(O)cc2nn(-c3nc4ccccc4s3)c(=O)c-2c1C (stereo not drawn) | 63.4% (active) |
| CN(C(=O)COC(=O)c1cc(-c2ccco2)nc2ccccc12)C1CCS(=O)(=O)C1 (stereo not drawn) | 27.6% |
| COc1ccc(Cc2nnc(SCC(=O)Nc3ccc(C)c(Cl)c3)[nH]c2=O)cc1 | 62.5% (active) |
| Cc1nnc(NC(=O)Nc2ccc(Cl)c(Cl)c2)s1 | 24.5% |
| O=C(N/N=C/c1cccnc1)c1cc2ccccc2cc1O | 9.03% |
| Cc1cc(NS(=O)(=O)c2ccc(NC(=O)CSc3nnc(-c4ccc(C(C)(C)C)cc4)n3Cc3ccco3)cc2)nc(C)n1 | 23.6% |
| O=[N+]([O-])c1cc(Cl)cc(/C=N/NC(=S)Nc2cc(S(=O)(=O)N3CCOCC3)ccc2Cl)c1O | 95.4% (active) |
| O=C(Nc1ccc2c(c1)CCC2)c1cccc(S(=O)(=O)Nc2ccccc2Cl)c1 | 40% (active) |

| SMILES | inhibition |
| --- | --- |
| CCc1ccc(OC(C)C(=O)Nc2ccc(S(=O)(=O)Nc3cc(C)on3)cc2)cc1 (stereo not drawn) | 26.1% |
| N#Cc1c(-c2ccccc2)nc(SCc2cccc(C(F)(F)F)c2)[nH]c1=O | 80.3% (active) |
| Cc1sc2nc(SCC(=O)c3ccc(O)c(O)c3)n(Cc3ccco3)c(=O)c2c1C | 64.2% (active) |
| CCSc1nsc(NC(=O)Nc2cccc(C(C)=O)c2)n1 | 26.3% |
| N#Cc1c(-c2ccccc2)nc(SCc2ccc([N+](=O)[O-])cc2)[nH]c1=O | 58.7% (active) |
| Cc1cc(C(=O)N/N=C/c2ccc(O)c([N+](=O)[O-])c2)c(C)n1-c1ccc(F)cc1 | 42.6% (active) |
| CSc1nnc(NC(=O)c2nc(S(=O)(=O)Cc3ccc(C)cc3)ncc2Cl)s1 | 37.4% (active) |
| N#Cc1c(-c2ccccc2)cc(-c2ccccc2)nc1SCC(=O)O | 44.6% (active) |
| Nc1[nH]c(=S)nc2nc(-c3ccccc3)c(-c3ccccc3)nc12 | 15.6% |
| O=C(CCCN1C(=O)/C(=C\c2ccco2)SC1=S)Nc1cccc2ccccc12 | 17% |
| CCCc1ccc(OCC(=O)NNC(=S)NC(=O)c2ccco2)cc1 | 56.7% (active) |
| Cc1ccc(/C=C/C(=O)Nc2ccc([N+](=O)[O-])c(NC(=O)/C=C/c3ccc(C)o3)c2)o1 | 47.7% (active) |
| CC(C)c1ccc(Nc2nnc(SCC(=O)c3nnc(-c4ccccc4)o3)s2)cc1 | 56.2% (active) |
| O=C(O)c1ccccc1/C=N/Nc1ccc(S(=O)(=O)Nc2ccc(Cl)cc2)cc1[N+](=O)[O-] | 63.4% (active) |
| Cc1ccc(Nc2nc(CSc3nnnn3-c3ccccc3)cc(=O)[nH]2)cc1 | 50.7% (active) |
| O=C(Nc1ccc(S(=O)(=O)Nc2nccs2)cc1)c1cc(-c2ccncc2)nc2ccccc12 | 65.2% (active) |
| COc1ccc(/C=C/C(=O)c2ccc(NS(=O)(=O)c3ccc(C)cc3)cc2)cc1O | 54.9% (active) |
| Cc1cccc(OCC(=O)Nc2ccc(C(=O)O)cc2NC(=O)COc2cccc(C)c2)c1 | 44.8% (active) |
| COc1cc(OC)c(S(=O)(=O)Nc2ccccc2C(=O)O)cc1S(=O)(=O)Nc1ccccc1C(=O)O | 39.9% (active) |
| CC(=O)Nc1ccc(S(=O)(=O)N(CCc2ccccc2)CC(=O)N/N=C/c2ccc(C(=O)O)cc2)cc1 | 28.1% |
| CCOC(=O)c1c(NC(=O)C2CC=CCC2C(=O)O)sc(C)c1CC (stereo not drawn) | 37.1% (active) |

| SMILES | inhibition |
| --- | --- |
| NC(c1csc(NC(=O)Nc2cccc(C(F)(F)F)c2)n1)C1CCCCC1 (stereo not drawn) | 24.4% |
| Cc1ccc(-n2c(SCC(=O)Nc3ccc(S(=O)(=O)Nc4nccs4)cc3)nnc2-c2ccccn2)cc1 | 60.6% (active) |
| Cc1ccc(-n2c(SCC(=O)Nc3ccc(S(=O)(=O)Nc4nccs4)cc3)nnc2-c2ccncc2)cc1 | 67.3% (active) |
| O=C(O)c1[nH]c2ccccc2c1C(c1cccc(O)c1)c1c(C(=O)O)[nH]c2ccccc12 | 38.5% (active) |
| Cc1oc2cc([N+](=O)[O-])c(O)c([N+](=O)[O-])c2c1C(=O)c1ccc(Br)cc1 | 50.2% (active) |
| CC(C)(C)C1C/C(=C/c2ccco2)C(=O)/C(=C/c2ccco2)C1 (stereo not drawn) | 44.2% (active) |
| O=C(NNC(=S)NC(=O)c1cn(-c2ccccc2)nc1-c1ccccc1)c1ccncc1 | 54.8% (active) |
| CC(Oc1ccc2c(-c3ccccc3)cc(=O)oc2c1)C(=O)NC(Cc1c[nH]c2ccccc12)C(=O)O (stereo not drawn) | 62.4% (active) |
| CCOc1cc(C(=O)Nc2ccc(S(=O)(=O)Nc3cnc4ccccc4n3)cc2)cc(OCC)c1OCC | 66.4% (active) |
| NC(=O)c1c(Nc2nc3c(F)cccc3s2)sc2c1CCCC2 | 39.3% (active) |
| Cc1oc2c(F)c(F)c(F)c(F)c2c1S(=O)(=O)Nc1cccc(C(F)(F)F)c1 | 44.5% (active) |
| Cc1ccc(C(=O)Oc2coc(CSc3nnc(NC(=O)c4cccs4)s3)cc2=O)cc1C | 60.6% (active) |
| CCOC(=O)c1csc(NC(=O)Nc2cccc(OC)c2)n1 | 29.9% |
| C=CCSc1nsc(NC(=O)Nc2cccc(C(C)=O)c2)n1 | 34.4% |
| COc1cc(/C=C2/C(=O)NN(c3cccc(Cl)c3)C2=O)cc(Br)c1O | 24.5% |
| Cc1cc(NS(=O)(=O)c2ccc(NC(=O)CSc3nnc(SCc4ccc(F)cc4)s3)cc2)nc(C)n1 | 45% (active) |
| Cc1ccc(S(=O)(=O)Nc2nc3ccccc3s2)cc1[N+](=O)[O-] | 29.7% |
| Cc1ccc(OCCC(=O)Nc2ccc(S(=O)(=O)Nc3nccs3)cc2)cc1 | 35% (active) |
| COc1cc(C(=O)Nn2c(O)c(C3=c4ccccc4=NC3=O)sc2=S)ccc1O | 14.6% |
| O=C(O)c1ccc2c(c1)C(=O)N(c1ccc(/C=C/C(=O)c3ccccc3)cc1)C2=O | 65.3% (active) |
